Measured values reported in PubChem BioAssay AID493034 (The Scripps Research Institute Molecular Screening Center, 2011).
Screen size: about 2,400 compounds; about 2,200 (92%) were called active. The set was probably picked from earlier hits. Some of the results follow. A number with no mark means an inactive call.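 Rule for the calls: active = mean inhibition over triplicate runs exceeds the cutoff derived for the earlier primary screen (cut at about 25% in these data); inactive = the rest.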

These molecules were tested against Platelet-activating factor acetylhydrolase IB subunit alpha2 (Homo sapiens) (UniProt P68402) (assay: PAFAH1B2 inhibitors, confirmation, biochemical, fluorescence polarization, FP-rhodamine probe, triplicate (AID 493034;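 note: 0% = enzyme with DMSO and 100% = wells lacking PAFAH1B2 protein; inhibitors lower polarization by leaving the probe unbound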)). Conditions: recombinant PAFAH1B2, FP-rhodamine probe fluorescence polarization; at 3.39 µM; stronger effect = higher value.
Sequence of Platelet-activating factor acetylhydrolase IB subunit alpha2 (Homo sapiens) (P68402 whole entry, looked up): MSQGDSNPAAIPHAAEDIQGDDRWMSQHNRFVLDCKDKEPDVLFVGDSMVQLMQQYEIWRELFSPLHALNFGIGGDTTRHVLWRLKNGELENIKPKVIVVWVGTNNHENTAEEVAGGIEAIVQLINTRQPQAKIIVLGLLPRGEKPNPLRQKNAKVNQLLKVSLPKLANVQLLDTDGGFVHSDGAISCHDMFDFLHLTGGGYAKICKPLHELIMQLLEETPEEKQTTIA

Compound	inhibition
CC1CCN(S(=O)(=O)c2cccc(C(=O)N(C)C3CCS(=O)(=O)C3)c2)CC1 (configuration not stated)	23.7%
O=C(/C=C/c1ccc(O)c(O)c1)OCCc1ccccc1	19.7%
Cc1ccc(SCc2cn3c(C)csc3n2)cc1	59.7% (active)
O=C(O)COc1ccc(Br)cc1C(c1c(C(=O)O)[nH]c2ccccc12)c1c(C(=O)O)[nH]c2ccccc12	46.4% (active)
O=C(NNS(=O)(=O)c1cccc(Cl)c1)c1cc(-c2ccc(F)cc2)nc2ccccc12	48.9% (active)
CCN1C(=O)N/C(=C/c2cc(C)n(Cc3ccccc3)c2C)C1=O	77.5% (active)
C=C[C@]1(C)C=C2CC[C@H]3[C@@](C)(CCC[C@@]3(C)C(=O)O)[C@@H]2CC1	30.9% (active)
Nc1scc(-c2ccncc2)c1Cl	91.5% (active)
COc1cccc(/C=N/N2CCN(c3ccc(Cl)cc3)CC2)c1OC	23.6%
C[C@H](CO)N1C[C@H](C)[C@@H](CN(C)C(=O)Nc2ccccc2)Oc2c(NC(=O)Nc3ccc(C(F)(F)F)cc3)cccc2C1=O	23.4%
O=C(Nc1nc2ccc(S(=O)(=O)N3CCCCC3)cc2s1)c1ccncc1	20.7%
COC(=O)CSc1nnc(SCc2ccc(Cl)cc2)s1	20.6%
O=c1[nH]c2cc(Cl)ccc2c(O)c1-c1cccc(Oc2ccccc2)c1	27.1% (active)
CC(CCc1ccccc1)NC(=O)COC(=O)C12CC3CC(CC(Br)(C3)C1)C2 (configuration not stated)	38.2% (active)
CC(Oc1ccc2c(-c3ccccc3)cc(=O)oc2c1)C(=O)N[C@H](Cc1c[nH]c2ccccc12)C(=O)O (some centres not stated)	64.3% (active)
C=C1C(=O)[C@@]23[C@H](O)C[C@@H]4C(C)(C)CC[C@H](O)[C@]4(C)[C@@H]2C[C@H](O)[C@@H]1[C@H]3O	69.2% (active)
CN(C)c1ccsc1C(=O)NNS(=O)(=O)c1ccc(Cl)cc1	17.9%
Cc1ccc(S(=O)(=O)n2oc(=O)c(C3CCCCC3)c2N)cc1	23.5%
O=C(O)C1=C[C@H](c2ccc(C(F)(F)F)cc2)C[C@H](OCc2ccc(CO)cc2)O1	26% (active)
CCCCn1c(N)c(N(CC(C)C)C(=O)CN2C(=O)NC3(CCC(C(C)(C)CC)CC3)C2=O)c(=O)[nH]c1=O (configuration not stated)	16.4%
Cc1cc(N2CCCC2=O)cc(C)c1S(=O)(=O)NCCOc1ccc(C(C)(C)C)cc1	33.7% (active)
CCOC(=O)C1CCCN(C(=O)Cc2c(C(=O)O)[nH]c3ccccc23)C1 (configuration not stated)	28.4% (active)
